# PubChem BioAssay (EPA / NIEHS)
# Results filed as inconclusive are left out. The source made the active and inactive calls. Rule for the calls: active = hit-call score of the fitted dose curve at least 0.9, where 1 is the maximum; inconclusive = response in the unintended direction; inactive = score below 0.9.
# Legend:
# [1] = ArunA_CellTiter_hNP: Viability Assessment in the ArunA Biomedical's Oris Neural Crest (hNC) Cell Migration Assay (AID 2283753)
# Protocol: ArunA_CellTiter_hNP is a cell-based, single-readout assay that uses human H9-derived neuroprogenitor stem cells (hNP1).Measurements were taken 72 hours after chemical dosing in a 96-well plate.ArunA_CellTiter_hNP is an assay component measured from the ArunA_CellTiter_hNP assay. It is designed to make measurements of viability, a form of viability reporter, as detected with fluorescence intensity signals by HCS Fluorescent Imaging technology. Data from the assay component ArunA_CellTiter_hNP was analyzed at the endpoint, ArunA_CellTiter_hNP, in the positive analysis fitting direction relative to DMSO as the negative control and baseline of activity. […]
# To assess the hNP and hNC migration and cell titer endpoints, 60,000 cells per well were plated onto Matrigel in basal growth medium with LIF and bFGF in a 96-well plate format. […] Cell viability in the detection zone was quantitated using a Flexstation3 microplate reader (ex494 nm/em 517 nm). Corresponding cell titer endpoints were assessed for the hNP and hNC cells using the Promega CellTiter Aqueous One Solution Cell Proliferation Assay (Cat no. G3581; CellTiter 96). Finally, to gain insight into the mechanisms by which cells migrate into the detection zone, Ki-67 expression was quantified for 10 additional chemicals in the hNP and hNC systems. […]
# [2] = ArunA_Migration_hNC: ArunA Biomedical's Oris Neural Crest (hNC) Cell Migration Assay (AID 2283755)
# How it was run: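 Calcein-AM fluorescence (ex494 nm/em 517 nm) in the stopper-defined detection zone quantifies migration of hNC cells after 72 h chemical exposure; 60,000 cells/well plated on Matrigel with LIF and bFGF, 16 h pre-incubation. DMSO baseline.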
# [3] = ArunA_NOG_NucleusCount: ArunA Biomedical's Neurite Outgrowth (NOG) Assay for Nucleus Count (AID 2283756)
# How it was run: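 Viable neuron count, from Hoechst nuclei passing size and intensity gates, imaged at 20x on differentiated H9-derived human neurons. Exposure lasted 48 h from seeding; activity was scored relative to DMSO.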
# [4] = ArunA_NOG_BranchPointsPerNeurite: ArunA Biomedical's Neurite Outgrowth (NOG) Assay for Branch Points Per Neurite (AID 2283759)
# How it was run: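 Automated image analysis traced neurites (processes >10 um) from valid cell bodies after Hoechst and βIII-tubulin staining. hNN cells from H9 embryonic stem cells, 48 h exposure. Fitted bidirectionally against DMSO.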
# [5] = system: Thyroperoxidase (TPO), gene 445522; test: CCTE_Simmons_GUA_TPO: CCTE's Guaiacol Assay for Thyroperoxidase (TPO) Inhibition, Simmons Lab (AID 2283750)
# How it was run: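 Porcine thyroid microsomes (25 ug) in 200mM potassium phosphate, preincubated 30 s at 37C with compound (8 concentrations, 5 nM–87.5 uM) and 35mM guaiacol; 1mM H2O2 starts reaction. Absorbance change at 450nm over first 80 s; loss of signal versus DMSO, three replicates.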
# [6] = target: Luciferin 4-monooxygenase (Photinus pyralis) (UniProt P08659); test: CCTE_Simmons_QuantiLum_inhib_2: CCTE's Firefly Luciferase Inhibition Assay, Simmons Lab (AID 2283767);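 for AC50: potency for inhibitors that lower luciferase luminescence relative to DMSO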
# Chain of Luciferin 4-monooxygenase (Photinus pyralis) (P08659 whole entry, looked up): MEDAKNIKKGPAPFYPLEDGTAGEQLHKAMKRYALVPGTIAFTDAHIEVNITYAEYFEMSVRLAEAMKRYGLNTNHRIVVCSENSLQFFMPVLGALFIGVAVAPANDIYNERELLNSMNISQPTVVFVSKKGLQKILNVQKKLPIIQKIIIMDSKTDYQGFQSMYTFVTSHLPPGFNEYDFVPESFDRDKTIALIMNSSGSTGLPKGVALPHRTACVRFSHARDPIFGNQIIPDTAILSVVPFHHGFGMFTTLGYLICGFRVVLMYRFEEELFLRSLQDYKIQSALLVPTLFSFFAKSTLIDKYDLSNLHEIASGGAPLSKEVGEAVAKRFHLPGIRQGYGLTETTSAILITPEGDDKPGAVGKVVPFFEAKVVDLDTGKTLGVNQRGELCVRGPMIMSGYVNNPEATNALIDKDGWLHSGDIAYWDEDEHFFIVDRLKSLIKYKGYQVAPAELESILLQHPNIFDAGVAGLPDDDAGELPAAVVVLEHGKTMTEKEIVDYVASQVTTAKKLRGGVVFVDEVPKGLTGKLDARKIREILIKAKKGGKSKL
# How it was run: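 Eight-point titrations of each chemical, 5 nM–87.5 uM final in 0.5% DMSO, were run in three biological replicates against recombinant luciferase for 30 min at 37C. Bioluminescence signal loss, read on reagent injection, gave the inhibition endpoint.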
# [7] = ArunA_Migration_hNP: ArunA Biomedical's Oris Neuroprogenitor (hNP) Cell Migration Assay (AID 2283754)
# How it was run: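 Readout is calcein-AM fluorescence (ex494/em517) of cells migrating into the detection zone, relative to DMSO. hNP1 cells (H9-derived) grown on Matrigel behind stoppers 16 h, then stoppers pulled and chemical applied 72 h; cytochalasin D as control.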
# [8] = ArunA_NOG_NeuritesPerNeuron: ArunA Biomedical's Neurite Outgrowth (NOG) Assay for Neurites Per Neuron (AID 2283758)
# How it was run: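 Differentiated human H9-derived neurons exposed to chemicals for 48 h from seeding, then stained with Hoechst and βIII-tubulin/DyLight 488. Automated imaging counted neurites (processes >10 um) per valid neuron; loss of signal versus DMSO scored.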
# [9] = system: chicken Androgen Receptor (AR), gene 422165; test: ATG_chAR_XSP1: Attagene TRANS-FACTORIAL Multi-Species (XSP1) HepG2 Assay for chicken Androgen Receptor (AR) (AID 2283768)
# Protocol: ATG_XSP1_multi-species_TRANS is a cell-based, multiplexed assay created by modifying the existing Attagene TRANS-FACTORIAL system to include a panel of nuclear receptors from some or all the following species: human (Homo sapiens), mouse (Mus musculus), frog (Xenopus laevis), zebrafish (Danio rerio), chicken (Gallus gallus), and turtle (Chrysemys picta). The ECOTOX-FACTORIAL format uses HepG2, a human liver cell line, with measurements taken at 24 hours after chemical dosing in a 24-well plate. Xsp1 included 3 nM 6-alpha-fluorotestosterone to partially stimulate the androgen receptor.ATG_chAR_XSP1 is one of 29 assay components measured or calculated from the ATG_XSP1_multi-species_TRANS assay. It is designed to make measurements of mRNA induction, a form of inducible reporter, as detected with fluorescence intensity signals by Reverse transcription polymerase chain reaction (RT-PCR) and Capillary electrophoresis technology.The assay endpoint ATG_chAR_XSP1 was analyzed in the positive analysis fitting direction relative to DMSO as the negative control and baseline of activity. Using a type of inducible reporter, measures of mRNA for gain-of-signal activity can be used to understand the reporter gene at the transcription factor-level as they relate to the gene AR. Furthermore, this assay endpoint can be referred to as a primary readout, because this assay has produced multiple assay endpoints where this one serves a reporter gene function. […]
# Human liver HepG2 cells are transiently transfected with multiple reporter transcription units (MRTUs) in 6-well plates using FuGene 6 reagent (Roche; 3 ml FuGene/1 mg DNA). […] A major difference between the CIS and TRANS system is that in CIS activities of endogenous TFs are measured, whereas the TRANS assay evaluates changes in activities of exogenous, chimeric NR-Gal4 proteins. […] The fragments were purified using Qiaquick PCR columns (Qiagen), analyzed on an ABI 3130xL genetic analyzer (Applied Biosystems) with peak positions identified by using a set of X-rhodamine (ROX)-labeled MapMarker1000 molecular weight standards (BioVentures). […]
# [10] = ArunA_CellTiter_hNC: Viability Assessment in the ArunA Biomedical's Oris Neural Crest (hNC) Cell Migration Assay (AID 2283752)
# How it was run: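 Cytotoxicity endpoint run alongside the migration assay: neural crest cells on Matrigel, 60,000 per well, preincubated 16 h at 37C, treated 72 h; CellTiter Aqueous One signal loss relative to DMSO.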
compound,measurement,setting,value
CCC(C)Nc1c([N+](=O)[O-])cc(C(C)(C)C)cc1[N+](=O)[O-] (configuration not stated),outcome,[1],inactive
same,outcome,[2],inactive
same,outcome,[3],inactive
same,outcome,[4],inactive
CNC(=O)CSP(=S)(OC)OC,outcome,[5],inactive
same,AC50,[6],34.2 µM (active)
COP(=S)(OC)Oc1ccc([N+](=O)[O-])cc1,outcome,[5],inactive
same,outcome,[6],inactive
O=S(=O)(O)C(F)(F)C(F)(F)C(F)(F)C(F)(F)C(F)(F)C(F)(F)C(F)(F)C(F)(F)F,outcome,[7],inactive
same,outcome,[2],inactive
same,AC50,[3],0.649 µM (active)
same,AC50,[8],1.02 µM (active)
same,outcome,[4],inactive
same,outcome,[6],inactive
same,AC50,[9],148 µM (active)
O=C(Nc1ccccc1)Nc1cnns1,outcome,[6],inactive
COP(=O)(OC)OC=C(Cl)Cl,outcome,[6],inactive
CCCN(CCOc1c(Cl)cc(Cl)cc1Cl)C(=O)n1ccnc1,outcome,[6],inactive
Oc1cc(Cl)ccc1Oc1ccc(Cl)cc1Cl,outcome,[10],inactive
same,outcome,[1],inactive
same,outcome,[7],inactive
same,outcome,[2],inactive
same,outcome,[3],inactive
same,outcome,[8],inactive
same,outcome,[4],inactive
same,outcome,[6],inactive
O=C1c2ccccc2C(=O)N1SC(Cl)(Cl)Cl,outcome,[6],inactive
CC1(c2ccc(Oc3ccccc3)cc2)OC(=O)N(Nc2ccccc2)C1=O (configuration not stated),outcome,[6],inactive
COc1nn(CSP(=S)(OC)OC)c(=O)s1,outcome,[6],inactive
CNC(=O)Oc1cccc(N=CN(C)C)c1,outcome,[6],inactive
CN1CSC(=S)N(C)C1,AC50,[6],40.5 µM (active)
Oc1ccc(Cl)cc1Cc1ccccc1,outcome,[6],inactive
CNC(=O)/C=C(\C)OP(=O)(OC)OC,outcome,[6],inactive
CC1(C)C(C=C(Cl)Cl)C1C(=O)OC(C#N)c1ccc(F)c(Oc2ccccc2)c1 (configuration not stated),outcome,[9],inactive
COP(=S)(OC)Oc1ccc(SC)c(C)c1,outcome,[6],inactive
N#CN,outcome,[6],inactive
CCCN(CCC)c1c([N+](=O)[O-])cc(C(F)(F)F)cc1[N+](=O)[O-],AC50,[9],47.9 µM (active)
